A short description of test [1]: compounds binding Alexa647 anti-His antibody – biochemical, small-molecule microarray, 635 nm fluorescence, artefact control for SMM control protein annotation, primary screen (AID 1128).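 Further: score merges feature fluorescence with signal-to-noise for each printed compound spot.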 Particulars: higher = more signal.
For test [2], the system named is Human papillomavirus type 1a E7 protein (residues 1-88). In words: HPV1a E7 small-molecule binders, primary screen, biochemical, small-molecule microarray, residues 1-88, 635 nm (AID 1129). Particulars: small-molecule microarray binding, fluorescence 635 nm; higher = more signal.
For test [3], the target named is Focal adhesion kinase 1 (Homo sapiens) (UniProt Q05397). The experiment in a line: PTK2 protein binding on printed compound slides – biochemical, small-molecule microarray, 635/667 nm fluorescence, BSA, DTT, primary screen (AID 1130).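 Further: composite of spot emission at 667 nm and signal to noise over triplicate slides.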 Particulars: 635 nm fluorescence, higher = more signal.
Sequence of Focal adhesion kinase 1 (Homo sapiens) (Q05397 whole entry, looked up): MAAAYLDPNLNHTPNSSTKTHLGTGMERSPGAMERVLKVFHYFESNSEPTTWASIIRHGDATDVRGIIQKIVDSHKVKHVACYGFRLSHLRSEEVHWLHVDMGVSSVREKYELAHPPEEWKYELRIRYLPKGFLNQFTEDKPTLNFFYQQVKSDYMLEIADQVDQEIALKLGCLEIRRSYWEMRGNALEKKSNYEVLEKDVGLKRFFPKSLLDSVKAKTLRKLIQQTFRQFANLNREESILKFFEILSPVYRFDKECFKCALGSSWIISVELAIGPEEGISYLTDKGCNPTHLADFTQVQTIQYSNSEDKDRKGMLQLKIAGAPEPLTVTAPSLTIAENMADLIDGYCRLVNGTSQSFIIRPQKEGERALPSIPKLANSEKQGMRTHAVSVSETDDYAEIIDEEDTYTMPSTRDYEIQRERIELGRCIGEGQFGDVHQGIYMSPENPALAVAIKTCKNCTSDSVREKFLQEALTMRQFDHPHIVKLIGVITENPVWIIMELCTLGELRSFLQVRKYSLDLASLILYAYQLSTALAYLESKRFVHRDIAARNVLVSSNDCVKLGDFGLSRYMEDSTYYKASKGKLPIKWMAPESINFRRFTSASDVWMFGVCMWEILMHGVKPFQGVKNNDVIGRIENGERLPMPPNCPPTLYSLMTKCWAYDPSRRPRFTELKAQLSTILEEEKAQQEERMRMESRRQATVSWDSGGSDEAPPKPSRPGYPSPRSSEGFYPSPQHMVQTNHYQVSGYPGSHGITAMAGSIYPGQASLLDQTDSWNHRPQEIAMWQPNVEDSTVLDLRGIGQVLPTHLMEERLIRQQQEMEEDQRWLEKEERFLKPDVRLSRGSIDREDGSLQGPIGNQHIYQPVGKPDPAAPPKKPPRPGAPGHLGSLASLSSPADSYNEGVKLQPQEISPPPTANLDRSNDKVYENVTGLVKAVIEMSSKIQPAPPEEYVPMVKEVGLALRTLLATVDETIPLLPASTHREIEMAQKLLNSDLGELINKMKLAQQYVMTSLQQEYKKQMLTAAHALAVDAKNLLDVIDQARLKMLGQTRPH
Test [4] relates to Fibrinogen (Alexa647-labelled). The experiment in a line: Alexa647-fibrinogen binding to printed small molecules – biochemical, small-molecule microarray, 635/667 nm fluorescence, artefact control for SMM control-protein annotation, profiling panel (AID 1131).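 Further: z-score merges 667 nm fluorescence with per-spot signal-to-noise over triplicate slides.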 Particulars: fibrinogen-A647 binding fluorescence, higher = more signal.
The target of test [5] is Follistatin (Homo sapiens) (UniProt P19883). In words: FST protein binding to printed compounds – biochemical, small-molecule microarray, 635/667 nm fluorescence, primary screen (AID 1132). Particulars: 635 nm fluorescence, higher = more signal.
Sequence of Follistatin (Homo sapiens) (P19883 whole entry, looked up): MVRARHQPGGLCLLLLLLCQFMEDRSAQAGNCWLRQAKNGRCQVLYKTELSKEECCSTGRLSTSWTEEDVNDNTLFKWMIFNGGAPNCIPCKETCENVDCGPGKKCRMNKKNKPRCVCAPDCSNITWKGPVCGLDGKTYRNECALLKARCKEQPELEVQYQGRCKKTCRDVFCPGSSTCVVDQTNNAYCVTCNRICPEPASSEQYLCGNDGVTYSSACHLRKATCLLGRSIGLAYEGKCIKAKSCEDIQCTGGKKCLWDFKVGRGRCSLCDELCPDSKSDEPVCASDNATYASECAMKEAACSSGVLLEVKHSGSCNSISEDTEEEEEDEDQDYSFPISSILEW
Test [6] deals with Fibroblast growth factor 2 (Homo sapiens) (UniProt P09038). In words: basic fibroblast growth factor binding to printed compounds – biochemical, small-molecule microarray, 635/667 nm fluorescence, primary screen (AID 1133). The following applies: FGF2, fluorescence 635/667, higher = more signal.
Sequence of Fibroblast growth factor 2 (Homo sapiens) (P09038 whole entry, looked up): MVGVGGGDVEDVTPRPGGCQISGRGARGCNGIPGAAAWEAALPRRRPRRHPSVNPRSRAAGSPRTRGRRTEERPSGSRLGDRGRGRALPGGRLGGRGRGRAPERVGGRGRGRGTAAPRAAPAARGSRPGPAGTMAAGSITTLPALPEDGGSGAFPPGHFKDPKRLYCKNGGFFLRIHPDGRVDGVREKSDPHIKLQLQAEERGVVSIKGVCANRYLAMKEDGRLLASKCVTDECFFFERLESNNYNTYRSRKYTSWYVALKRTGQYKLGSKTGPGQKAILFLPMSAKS
Test [7] in a line: JC-1 mitochondrial potential readout, lung cancer cells – cell-based, A549, JC-1 fluorescence, basal, 24 h, 100 nL, profiling panel (AID 1138).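 Further: A549 lung adenocarcinoma cells under basal conditions with no added stimulus; test concentration not given here.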 The following applies: higher = more signal.
For a further test, the system named is Lefty1. In words: Lefty1 protein binding to printed compounds – biochemical, small-molecule microarray, 635/667 nm fluorescence, primary screen (AID 1139). Particulars: fluorescence 635/667, higher = more signal.
Test [8] concerns wheat germ agglutinin (Triticum aestivum), Alexa647-labelled. In words: Alexa647-WGA lectin binding to printed small molecules – biochemical, small-molecule microarray, 635/667 nm fluorescence, artefact control for SMM control-protein annotation, profiling panel (AID 1140).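 Further: score merges 667 nm feature emission with signal to noise over triplicate slides.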 The following applies: WGA-A647 binding, 635 nm fluorescence, higher = more signal.
Test [9] concerns the target Luciferin 4-monooxygenase (Photinus pyralis) (UniProt P08659). In words: inhibition of purified Photinus pyralis luciferase – biochemical, luminescence, purified enzyme, 2006 set, primary screen (AID 1141).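 Further: cell-free assay with purified firefly luciferase at 100 ng per well in PBS; test concentration not given here.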 Particulars: purified firefly luciferase, SteadyGlo luminescence, 30 min; higher = more signal, called active from +8 up or from −8 down.
Test [10] concerns Wnt5a (protein binding on small-molecule microarray). In words: small molecules binding Wnt5a protein – biophysical, small-molecule microarray, 635/667 nm fluorescence, primary screen (AID 1142).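 Further: fluorescence read at 667 nm with signal to noise per printed feature.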 Particulars: 635 nm fluorescence, higher = more signal.
The nature of test [11]: ATP-based viability of Huh7 replicon cells – cell-based, CellTiter-Glo luminescence, basal, 48 h, cytotoxicity control for HCV replication inhibitor project, primary screen (AID 1143).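 Further: Huh7 hepatoma cells carrying a hepatitis C replication reporter with no stimulus; test concentration not given here.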 Particulars: higher = more signal, called active from +8 up or from −8 down. On the technique in general: In antiviral work, replicon cells carry a viral genome segment that copies itself.
Test [12] can be described thus: Pseudomonas biofilm growth suppression – PAO1 strain, BacTiter-Glo luminescence, LB-PBS, primary screen (AID 1144). The following applies: P. aeruginosa PAO1 biofilm, 12 h, higher = more signal.
Test [13] can be described thus: basal CRE-LacZ reporter activity in PC12 – cell-based, unstimulated, primary screen (AID 1145). The following applies: no forskolin, luminescence, 4.5 h, higher = more signal, called active from +8 up or from −8 down.
A short description of test [14]: forskolin-driven CRE-LacZ activity in PC12 – cell-based, CRE-LacZ reporter, forskolin-stimulated, primary screen (AID 1146).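 Further: PC12 cells with 6xCRE LacZ reporter stimulated by forskolin 10 µM; beta-galactosidase reporter signal reflecting CREB driven transcription.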 The following applies: luminescence, 4.5 h, higher = more signal, called active from +8 up or from −8 down.
The target in test [15] is Streptavidin (Streptomyces avidinii) (UniProt P22629). In words: compounds binding control protein streptavidin – biophysical, small-molecule microarray, 635/667 nm fluorescence, artefact control for SMM compound annotation, primary screen (AID 1147).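 Further: signal reflects streptavidin binding to arrayed compounds as a control protein.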 The following applies: higher = more signal.
Sequence of Streptavidin (Streptomyces avidinii) (P22629 whole entry, looked up): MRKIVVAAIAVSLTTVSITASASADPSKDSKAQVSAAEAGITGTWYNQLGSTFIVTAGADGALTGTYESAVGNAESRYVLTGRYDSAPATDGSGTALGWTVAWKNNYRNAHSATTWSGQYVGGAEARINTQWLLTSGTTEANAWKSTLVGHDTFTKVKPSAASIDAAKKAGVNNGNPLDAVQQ
Test [16] is described as follows: probe aInhba binding on compound microarray – biochemical, small-molecule microarray, 635/667 nm fluorescence, primary screen (AID 1148).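 Further: score merges 667nm spot fluorescence with signal-to-noise for antibody binding to printed compounds.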 Particulars: higher = more signal.
The target of test [17] is Torsin-1A (Homo sapiens) (UniProt O14656). In words: TOR1A wild-type binding on microarray – cell lysate, small-molecule microarray, lysate, 635/667 nm, primary screen (AID 1149). Particulars: COS7 hTOR1A-WT lysate, 635 nm fluorescence, higher = more signal.
Sequence of Torsin-1A (Homo sapiens) (O14656 whole entry, looked up): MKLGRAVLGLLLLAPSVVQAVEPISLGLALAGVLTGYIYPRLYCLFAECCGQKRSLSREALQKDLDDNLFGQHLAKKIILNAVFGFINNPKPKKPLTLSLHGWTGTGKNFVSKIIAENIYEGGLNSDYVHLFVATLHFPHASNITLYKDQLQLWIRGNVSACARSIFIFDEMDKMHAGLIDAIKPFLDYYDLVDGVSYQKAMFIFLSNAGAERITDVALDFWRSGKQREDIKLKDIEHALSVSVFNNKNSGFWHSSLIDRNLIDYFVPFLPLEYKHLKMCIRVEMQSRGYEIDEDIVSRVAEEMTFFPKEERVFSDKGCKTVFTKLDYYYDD
Test [18] shares this target. In words: torsin A mutant lysate binding on microarrays – cell lysate, small-molecule microarray, COS7 lysate, 635/667 nm fluorescence, primary screen (AID 1150).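 Further: score pools 667 nm emission and signal to noise measuring lysate protein binding.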 The following applies: COS7 hTOR1A mutant lysate, 635 nm fluorescence, higher = more signal.
In test [19] the test system is Sonic hedgehog protein (Shh). The experiment in a line: Sonic hedgehog microarray binding compounds – biochemical, small-molecule microarray, 635/667 nm fluorescence, primary screen (AID 1151).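 Further: Shh protein binding to compounds spotted on small-molecule microarray slides; score combines spot fluorescence intensity with signal-to-noise across triplicate slides.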 The following applies: 635 nm fluorescence, higher = more signal.

Calls of active or inactive are those of the source. Unless noted, how the calls were made is not given here.

Sequence of Luciferin 4-monooxygenase (Photinus pyralis) (P08659 whole entry, looked up): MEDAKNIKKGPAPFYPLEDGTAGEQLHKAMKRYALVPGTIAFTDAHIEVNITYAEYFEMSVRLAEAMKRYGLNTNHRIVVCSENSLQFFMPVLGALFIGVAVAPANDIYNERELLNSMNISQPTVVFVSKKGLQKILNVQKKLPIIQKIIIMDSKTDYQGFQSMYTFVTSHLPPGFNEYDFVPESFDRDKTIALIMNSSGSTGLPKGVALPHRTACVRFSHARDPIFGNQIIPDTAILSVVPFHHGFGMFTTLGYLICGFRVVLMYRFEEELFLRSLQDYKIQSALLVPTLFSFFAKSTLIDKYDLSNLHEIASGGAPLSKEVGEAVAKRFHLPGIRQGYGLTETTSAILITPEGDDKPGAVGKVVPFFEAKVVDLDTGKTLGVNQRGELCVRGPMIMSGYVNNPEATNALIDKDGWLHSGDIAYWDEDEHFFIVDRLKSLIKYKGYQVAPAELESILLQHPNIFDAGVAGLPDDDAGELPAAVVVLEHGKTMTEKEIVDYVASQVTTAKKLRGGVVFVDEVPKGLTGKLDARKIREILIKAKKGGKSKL

Regarding `[N-]=[N+]=NCc1ccccc1C[C@]1(C(=O)N2CCCCC2)COC(c2ccc(OCCCO)cc2)=N1`, the composite z-score in test [1] stood at 1.13; in [2], 1.07; in test [3], 0.401; in test [4] it was 0.932; in test [5], 0.687; in test [6], 0.765. The composite z-score with Lefty1 is -0.432; in test [8], 0.827; in test [10], 0.114; in test [15] it was 0.997; in test [16], -0.441; with Torsin-1A (Homo sapiens) [17], 0.555. Moreover, the composite z-score with Torsin-1A (Homo sapiens) [18] was found to be 0.278; in test [19], 0.349. For the same compound, the z-score in [7] was 2.45; in test [9] it was -1.71 (inactive); in test [11], -4.72 (inactive); in test [12] it was -0.919 (inactive); in test [13], 1.93 (inactive); in [14], 1.43 (inactive).

On to `O=C1NC(=O)C2C1C=CC(C(O)C1CCCCC1)N2Nc1ccccn1` (stereo not given), for which the composite z-score in [1] amounted to 0.279; in [2], 0.688; in [3], 0.113; in test [4], 0.177; in test [5], 0.597; in [6], 0.205. The composite z-score was 0.119 in the test on Lefty1; 0.149 in test [8]; 0.0408 in test [10]; -0.15 in [15]; -0.0762 in [16]; 0.254 with Torsin-1A (Homo sapiens) [17]. Besides, the values for the composite z-score (in the test with Torsin-1A (Homo sapiens) [18]; in test [19]) were 0.852 and 0.278, respectively. Moreover, the z-score in test [7] was 0.517; in test [9], -0.224 (inactive); in test [11], 1.06 (inactive); in test [12], -1.42 (inactive); in test [13] it was 0.433 (inactive); in test [14], 1.29 (inactive).

On to `O=C(NCCN1CCOCC1)[C@@H]1c2ccccc2C(=O)N(CC23CC4CC(CC(C4)C2)C3)[C@H]1c1ccc(CO)cc1`, for which the composite z-score in [1] turned out to be 2.06; in test [2], 1.25; in test [3] it was 0.211; in test [4], 0.962; in test [5], 0.99; in test [6] it was 0.424. Further, the composite z-score amounted to 0.357 in the test with Lefty1; 1.17 in test [8]; 0.617 in test [10]; 1.12 in test [15]; 0.0542 in test [16]; 0.51 with Torsin-1A (Homo sapiens) [17]. For the same compound, the composite z-score with Torsin-1A (Homo sapiens) [18] amounted to 1.47; in test [19], 0.506. In addition, the z-score in test [7] is 1.26; in test [9], 0.733 (inactive); in [11], -2.69 (inactive); in test [12] it was -0.634 (inactive); in [13], 0.441 (inactive); in test [14], -0.0639 (inactive).

Take `CCOC(=O)C1=CCC(c2ccncc2)N(S(=O)(=O)c2ccc(C)cc2)C1` (stereo not given): the composite z-score in test [1] amounted to 0.871; in test [2] it was 1.25; in test [3], 1.5; in [4], 1.01; in [5], 0.844; in test [6] it was 0.454. In addition, the composite z-score came to 0.353 in the test on Lefty1; 0.829 in [8]; 0.637 in test [10]; 3.08 in [15]; 0.121 in test [16]; 0.344 with Torsin-1A (Homo sapiens) [17]. For the same compound, the composite z-score turned out to be 1.12 with Torsin-1A (Homo sapiens) [18] and 0.245 in [19]. For the same compound, the z-score in test [7] was -0.497; in test [9] it was -0.786 (inactive); in test [11], -4.28 (inactive); in [12] it was -0.83 (inactive); in test [13], 0.546 (inactive); in [14], 0.882 (inactive).

Regarding `Cc1ccc(S[C@]2(C(=O)NC(C)C)CC(=O)N(Cc3ccccc3)[C@@H]2c2ccc(CO)cc2I)cc1`, the composite z-score in [1] was -1.01; in test [2], -0.781; in test [3], -0.0673; in [4], -0.771; in [5], -1.35; in [6], -0.409. For the same compound, the composite z-score was -1.64 in the test with Lefty1; -1.09 in test [8]; -0.114 in test [10]; -0.864 in [15]; -0.128 in test [16]; -0.782 with Torsin-1A (Homo sapiens) [17]. Also, the composite z-score was 0.0888 in the test with Torsin-1A (Homo sapiens) [18] and -0.421 in test [19]. In addition, the z-score in test [7] was 1.32; in test [9] it was -0.629 (inactive); in [11] it was -1.99 (inactive); in test [12], 1.2 (inactive); in test [13], 0.0548 (inactive); in test [14] it was 0.0831 (inactive).

These data come from PubChem BioAssay.
